An excerpt weighted towards active compounds, which were near 4.1% of everything screened.
beta cell repl: MIN6 beta-cell proliferation induction; proliferation, % at 10 µM; hit rate 0.29% among 330,000; MIN6 cells proliferation, ATPlite luminescence, 48 h; cells starved in 0.2% serum; 100% = growth in 10% serum;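 active = compounds whose signal lies at least 3.5 SD above the mean of all wells on their plate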;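 also: 0% = DMSO-treated cells in low-serum medium and 100% = 10% serum control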
MPTP block: inhibitors of mitochondrial permeability transition pore; isolated mouse mitochondria, Ca2+ swelling absorbance, 30 min; inhibition, % at 10 µM; hit rate 1.4% among 360,000;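 active = inhibition of 50% or more, scaled per plate between neutral and stimulator controls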;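 also: 0% = DMSO wells given calcium and 100% = 1 mM EGTA wells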
NR3A LBD binder: modulators (binders) of human NR3A ligand-binding domain. NR3A LBD differential scanning fluorimetry, Tm shift; 0% = protein alone, 100% = glycine-bound protein. Tm shift relative to glycine control, % at 25 µM. hit rate 2.5% among 340,000. AID 1259313;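 active = melting temperature shift of at least 10% of the positive control shift, at one fixed dose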
p-CIP stab down: p/CIP protein destabilization | F442A p/CIP-EGFP cells, EGFP fluorescence, 16 h | decrease of EGFP signal, % at 10 µM | hit rate 0.01% among 290,000 | AID 1984;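 active = EGFP signal decrease of at least 30% at 10 µM or well 3 SD below plate mean, unless failing retest; inactive = the rest, including hits failing retest or dose response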
FAS TE block: FAS thioesterase (human) inhibition | recombinant FAS-TE, OMFH fluorogenic substrate, fluorescence endpoint | hit rate 0.67% among 360,000 | inhibition, % at 15 µM;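 active = compounds whose normalised, plate-corrected inhibition of enzyme fluorescence in the single-dose primary screen is 50% or more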;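 also: 0% = DMSO with enzyme and 100% = substrate without enzyme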
FAS-TE inh conf: FAS thioesterase (human) inhibition, confirmation | shares compounds with FAS TE block | recombinant FAS-TE, OMFH fluorogenic substrate, fluorescence | inhibition, % at 15 µM | hit rate 45% among 2,300 | AID 624325;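 active = compounds inhibiting the enzyme by at least 50% at 15 µM in any one of the replicates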;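 also: 0% = enzyme with DMSO only and 100% = wells lacking enzyme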
Numbers without * were called inactive; . = no result given.

SMILES	beta cell repl	MPTP block	NR3A LBD binder	p-CIP stab down	FAS TE block	FAS-TE inh conf
COc1ccc(-c2nn(-c3ccccc3)cc2/C=N/NC(=O)c2cccc(S(=O)(=O)Nc3ccccc3OC)c2)cc1	-2	1	3	-7	54*	22
COc1cc2c(cc1NC(=O)C(C)N1CCN(S(=O)(=O)c3ccccc3[N+](=O)[O-])CC1)oc1ccccc12 (stereo not given)	-3	8	-3	0	54*	12
O=C(c1cccc(NS(=O)(=O)c2ccc(F)c(F)c2)c1)N1CCN(C(c2ccccc2)c2ccccc2)CC1	-6	10	10	-5	90*	45
Cn1c2ccccc2c2nnc(SCc3ccc4nonc4c3)nc21	-2	3	-3	0	58*	23
O=C(NNc1ccc([N+](=O)[O-])cc1[N+](=O)[O-])C1C2CCCCC21 (stereo not given)	-2	4	0	-1	62*	23
N#CC1=C(N)Oc2c(ccc3ccccc23)C1c1cccs1 (stereo not given)	-3	.	2	-3	.	.
C[C@@H]1CN([C@H](C)CO)C(=O)CCCn2cc(nn2)CO[C@H]1CN(C)S(=O)(=O)c1cccc(F)c1	.	-2	.	.	-7	.
O=c1cc(-c2ccccc2)[nH]c2cc(Cl)ccc12	-8	-2	1	-12	-7	.
CS(=O)(=O)N1CCc2cc(-c3csc(NC(=O)Cc4cccs4)n3)ccc21	-4	-2	1	-12	62*	29*
CCN1C(=O)/C(=C2\C=Cc3ccccc3N2CC)SC1=S	5	7	-24	-2	38	.
COc1ccc(NS(=O)(=O)c2cc(NC(=O)c3cnc(C)cn3)ccc2N2CCCCC2)cc1	0	0	-6	-2	55*	28
O=C(CN1C(=O)COc2ccccc21)NCCCN1CCN(c2ccccc2F)CC1	0	0	0	-4	-8	.
Cc1ccc(S(=O)(=O)N2[C@H](C(C)C)[C@H]3[C@H]4C(=O)N(c5ccccc5)C(=O)[C@H]4CC(=O)[C@H]3[C@@H]2c2ccccc2)cc1	.	0	.	.	68*	42
COc1ccc2cc(C3=CC(=O)CCC3)ccc2c1	.	1	2	.	4	.
O=S1(=O)CC(N2CCC(c3ccccc3)CC2)CN1Cc1ccc(F)cc1 (stereo not given)	.	1	.	.	29	.
Cc1ccc(C2CC(c3cccs3)=NN2C(=O)CSc2nc(=O)n3cc(C)ccc3n2)cc1 (stereo not given)	-8	4	-2	.	51*	41
Cc1cccn2c(=O)c3cc(C#N)c(=NC(=O)c4cccs4)n(CCCOC(C)C)c3nc12	-2	6	-3	14	52*	22
O=C1c2cccc3cccc(c23)C(=O)N1OS(=O)(=O)c1ccc(Cl)cc1	-1	4	-4	6	52*	14
Cc1cc(C)cc(NC(=S)N=Nc2c(O)n(C)c3ccc(S(=O)(=O)N4CCOCC4)cc23)c1	-5	1	-6	5	61*	6
CCOC(=O)c1cc2c(=O)n3ccccc3nc2n(C)c1=NC(=O)c1c(-c2c(F)cccc2Cl)noc1C	1	5	0	.	13	.
COCCNc1nc(NCCOc2ccccc2Cl)c2sc(-c3ccccc3)cc2n1	.	6	.	.	7	.
Cc1cc(=O)n2nc(N3CCCC(C(=O)Nc4cccc(C)c4C)C3)sc2n1 (stereo not given)	.	-1	.	.	-6	.
COc1ccc([C@H]2C[C@H](n3cc(C4CC4)nn3)[C@@H](O)CN2CC2CCCCC2)cc1	.	-1	.	.	23	.
CC1S/C(=N\N=C\c2cccc([N+](=O)[O-])c2)N(C(C)(C)C)C1=O (stereo not given)	-3	3	0	-8	54*	0
Cc1cccc(C2=NN(c3ccccc3)[C@@H](C(=O)N3CCOC3=O)[C@@H]2c2ccc(Cl)cc2)c1	.	-1	11*	.	56*	18
SMILES	beta cell repl	MPTP block	NR3A LBD binder	p-CIP stab down	FAS TE block	FAS-TE inh conf
O=C(Nn1c(C2CCCCC2)nc2ccccc2c1=O)c1ccc([N+](=O)[O-])cc1Cl	-3	7	1	2	62*	43*
Cc1ccc(SCc2cc(=O)[nH]c(/N=C(\N)Nc3cccc4ccccc34)n2)cc1	-3	4	-2	-17	58*	4
COCCNc1nc2cc(-c3cccc(Cl)c3)sc2c(=O)n1C	.	-1	.	.	8	.
Cc1nn(Cc2ccc([N+](=O)[O-])cc2)c(=O)n1-c1cccc(Cl)c1	2	-1	-2	3	66*	75*
CC(=O)N1CCN(c2ccccc2NC(=O)c2ccc(-c3cccc([N+](=O)[O-])c3)o2)CC1	0	3	1	-3	66*	42*
CC1CCc2c(C(=O)Oc3cccc(-n4cnnn4)c3)csc2C1 (stereo not given)	-2	5	-9	-8	85*	56*
Cc1ccc(CC(=O)NCc2ccc(F)cc2)cc1	-2	-1	-3	-8	-8	.
COc1ccc(NC(=O)c2ccc3ccccc3n2)cc1S(=O)(=O)Nc1ccccc1Cl	0	0	16*	-2	64*	13
COc1cc(/C=N/Nc2ccc(C(=O)O)cc2)cc(OC)c1OC	-2	-1	-4	6	4	.
COc1ccc(Cn2cc(CN3CC(N4CCSCC4)CS3(=O)=O)nn2)cc1 (stereo not given)	.	-2	.	.	-8	.
CC(=O)Nc1cc(-c2ccccc2)cn2c(-c3cccc(C(C)=O)c3)cnc12	.	1	.	.	16	.
Fc1cccc(-c2cc3nc4c(c(N5CCC6(CC5)OCCO6)n3n2)CCCC4)c1	-4	1	-1	8	55*	35
COc1ccc(C2=NN(C(=O)c3ccc(Cl)c([N+](=O)[O-])c3)C(c3ccccc3)C2)cc1 (stereo not given)	-6	2	-1	2	56*	-1
CC(C)(C)OC(=O)CNC(=O)c1[nH]cnc1C(=O)N[C@@H](CCCCNC(=O)OC(C)(C)C)C(=O)OC(C)(C)C	-5	-1	5	-4	87*	92*
Cc1ccc(CNC(=O)c2ccc(N3CCC4(CC3)CC(c3ccccc3)=NO4)c(NC(=O)c3ccco3)c2)cc1	-5	2	2	2	64*	13
O=C(CNC(=O)c1ccco1)N=Nc1c(O)[nH]c2ccc([N+](=O)[O-])cc12	-2	0	-1	6	9	.
COC(=O)c1cc(C(=O)Nc2nnc(CC(C)(C)C)s2)cc([N+](=O)[O-])c1	-2	8	-7	-2	52*	59*

Compound activity: PubChem, Sanford-Burnham Center for Chemical Genomics
